# PubChem BioAssay AID2234 (The Scripps Research Institute Molecular Screening Center, 2010)
# “And” between values parts separate entries of the source, which are not always exact repeats. Equal entries are not always repeated. Out of some 320,000 compounds screened, about 480 (0.15%) were called active. No stated cut-off is given here; in the data, active means inhibition above about 33%; inactive means the rest. Shown is part of a subset that was picked to be rich in actives. Some structures have more than one record in an assay (separate samples or runs), and their calls can disagree.
# Target: Lytic switch protein BZLF1 (Epstein-Barr virus (strain B95-8)) (UniProt P03206)
# Experiment: Zta-DNA interaction blockers, Epstein-Barr virus – biochemical, fluorescence polarization, single concentration, counter-screen for EBNA-1 inhibitor project, primary screen (AID 2234)
# Settings: ZTA-DNA binding, at 11 µM, stronger effect = higher value
# Lytic switch protein BZLF1 (Epstein-Barr virus (strain B95-8)), sequence (P03206 whole entry, looked up): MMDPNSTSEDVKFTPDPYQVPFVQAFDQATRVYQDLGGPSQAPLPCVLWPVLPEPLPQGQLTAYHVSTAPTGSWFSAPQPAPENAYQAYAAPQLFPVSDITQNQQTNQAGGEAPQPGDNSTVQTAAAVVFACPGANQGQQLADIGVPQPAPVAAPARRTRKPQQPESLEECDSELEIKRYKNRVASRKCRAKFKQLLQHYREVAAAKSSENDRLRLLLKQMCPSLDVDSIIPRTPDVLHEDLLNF
row,Structure (SMILES),inhibition
1,COc1ccc(C(=O)NCCn2nc(C)cc2C)cc1OC1CCN(C(C)=O)CC1,-1.11% (inactive)
2,COc1ccc(S(=O)(=O)/N=C2\C=C(NS(=O)(=O)c3ccccc3)C(=O)c3ccccc32)cc1,7.31% (inactive)
3,Cc1ccc(C2CC(c3cccc(NS(C)(=O)=O)c3)=NN2S(C)(=O)=O)cc1 (stereo not drawn),0.89% (inactive)
4,N#C/C=C1\Sc2ccccc2C(=O)N1CC(=O)N1CCN(S(=O)(=O)c2ccccc2)CC1,-8.28% (inactive)
5,Cc1cc(C(=O)OCC(=O)Nc2ccccc2Cl)c(C)o1,-1% (inactive)
6,NC(=O)C1CCN(C(=O)c2ccc3c(=O)n(Cc4cccc(Br)c4)c(=S)[nH]c3c2)CC1,-10.6% (inactive)
7,CC(=O)Nc1ccc(S(=O)(=O)N(C)c2ccc(OCC(=O)OCC(=O)N3CCCCC3)cc2)cc1,-11.6% (inactive)
8,Cc1cc(C(=O)Nc2ccc(C)c(S(=O)(=O)N3CCOCC3)c2)c2ccccc2n1,-3.91% (inactive)
9,CCCCS(=O)c1snnc1C (stereo not drawn),-5.28% (inactive)
10,COc1ccccc1C(=O)Nc1ccc(OCC(=O)N2CCCCC2)cc1,-10.8% (inactive)
11,CCNc1nc(Oc2ccc(C(=O)OC)cc2)nc(N2CCOCC2)n1,26.6% (inactive)
12,O=S(=O)(Nc1ccc2nc(-c3ccco3)[nH]c2c1)c1ccccc1,-14.9% (inactive)
13,CCC(C)C(=O)Nc1ccccc1N1CCN(c2ccc(F)cc2)CC1 (stereo not drawn),-25.1% (inactive)
14,O=C(CCn1c(=S)[nH]c2cc3c(cc2c1=O)OCO3)NCc1ccc(Cl)cc1,2.43% (inactive)
15,CCN(C(=O)COC(=O)c1cc(NS(=O)(=O)c2ccc(Cl)c([N+](=O)[O-])c2)ccc1O)C1CCCCC1,-8.06% (inactive)
16,Cn1c(N)c(C(=O)COC(=O)/C=C/c2ccc(OC(F)F)cc2)c(=O)n(C)c1=O,4.46% (inactive)
17,CCN1CCN(CCNC(=O)c2ccc(/C=C3/Sc4ccccc4N(Cc4cccc(C)c4)C3=O)cc2)CC1,56.8% (active)
18,O=C(O)Cc1csc(NC(=O)CSc2nnnn2-c2ccc(O)cc2)n1,2.08% (inactive)
19,COc1ccc(C(=O)NC2CC2)cc1OC1CCN(C/C=C/c2ccccc2)CC1,-17.4% (inactive)
20,CC(=O)N(C)c1ccc(NC(=O)C(F)(F)F)cc1,-2.47% (inactive)
21,CC(C)C(=O)N1CCC2(CC1)Oc1ccc(F)cc1C(=O)C21CC(c2ccccc2)=NO1 (stereo not drawn),7.48% (inactive)
22,Cc1ccc(Cc2nnc(SCC(=O)Nc3ccccc3C)[nH]c2=O)cc1,0.83% (inactive)

row,Structure (SMILES),inhibition
1,CC(C)(C)C(=O)COC(=O)c1cc(S(=O)(=O)N2CCCCC2)ccc1N1CCOCC1,-4.54% (inactive)
2,O=C(O)c1cc(S(=O)(=O)N(Cc2ccccc2)c2ccccc2)ccc1Cl,-1.08% (inactive)
3,Cc1cc(/C=N/NC(N)=O)c(C)n1C1CCCCC1,15.4% (inactive)
4,Cc1cccc(N2C(=O)N3[C@H](c4ccc(F)cc4)[C@@H]4C(=O)N(C5CCCCC5)C(=O)[C@@H]4[C@]3(Cc3ccccc3)C2=O)c1,-2.81% (inactive)
5,COc1ccccc1P(=O)(c1ccccc1)c1ccccc1NC(C)=O (stereo not drawn),6.44% (inactive)
6,COc1ccc(C(=O)C2CCCN(C(=O)c3cnsn3)C2)c(C)c1 (stereo not drawn),-0.75% (inactive)
7,CN(C(=O)C1CCN(c2ncnc3c2nc2n3CCCCC2)CC1)C1CCCCC1,-0.51% (inactive)
8,C#CCOCCOCCOCCNc1nc(N2CCN(C(=O)CCCCCCCCCCNC(=O)[C@H](CCCCN)n3cc(C)nn3)CC2)nc(N2CCN(C(=O)CCCCCCCCCCNC(=O)[C@H](CO)n3cc(CCCSC)nn3)CC2)n1,12.7% (inactive)
9,CN1C(=O)/C(=C/c2ccco2)SC1=Nc1cccc(C(=O)O)c1,34% (active)
10,CCC(C)OC(=O)C(C)Oc1ccc(-c2ccccc2)cc1 (stereo not drawn),-16.6% (inactive)
11,Cc1ccc(-c2nc3ccccc3[nH]2)cc1N,-1% (inactive)
12,CSc1nnc(SCc2nc3sc(C(=O)O)c(C)c3c(=O)[nH]2)s1,41.9% (active)
13,CC12CCC(=O)N1C(C(=O)NCCN1C(=O)S/C(=C\c3ccccc3F)C1=O)CS2 (stereo not drawn),-4.27% (inactive)
14,Cc1cc(C(=O)OC(C)C(=O)NC2CCCCC2C)c(C)o1 (stereo not drawn),-3.44% (inactive)
15,O=C(NC(=S)Nc1cccc(-c2ccc(CO)o2)c1)c1cccs1,-14.3% (inactive)
16,COC(=O)[C@H]1[C@H]2C[C@H]3c4[nH]c5ccccc5c4CCN3C[C@@H]2CC[C@@H]1O,-2.53% (inactive) and 42.8% (active)
17,O=C(COC(=O)c1ccc(S(=O)(=O)Nc2ccccc2)cc1)NCC1CCCO1 (stereo not drawn),1.03% (inactive)
18,Cc1csc(CN(C)C(=O)CC2C(=O)NCCN2CC(C)(C)C)n1 (stereo not drawn),5.13% (inactive)
19,COc1ccc(-c2c(C)nn3c(N4CCC(C(=O)N5CCCCC5)CC4)cc(C)nc23)cc1OC,6.7% (inactive)
20,CCOc1cc(-c2noc(CCCC(=O)NC3CCCCC3)n2)ccc1OC,-2.96% (inactive)
21,CCCN1CCN(C(=O)CCCNC(=O)c2ccc(Cl)cc2)CC1,1.38% (inactive)
